Assay results reported in PubChem BioAssay (NCI).
About 79,000 compounds went through this panel and 15% of them were active in at least one assay; those are over-represented in the sample as a whole. Activity calls are given as the source filed them. Cut-off read from the data, not from the text of the source: active = growth inhibition above about 70%; inactive = the rest.

Tests used:
[1] = NCI Yeast Anticancer Drug Screen. Data for the rad52 strain (AID 147);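 note: 0% = growth of vehicle-treated control cultures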; details: S. cerevisiae rad52 mutant growth inhibition, hits give high values
Outline: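 The repair-mutant yeast strain was incubated with compounds, then growth was read and inhibition derived relative to vehicle.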

[2] = NCI Yeast Anticancer Drug Screen. Data for the rad50EPP+ strain (AID 151);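 note: 0% = growth of vehicle-treated control cultures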; details: S. cerevisiae rad50 mutant strain, hits give high values
Outline: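 Vehicle-normalised growth inhibition; rad50EPP+ yeast strain, altered in DNA damage repair, compound-treated.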

[3] = NCI Yeast Anticancer Drug Screen. Data for the mgt1 strain (AID 153); details: S. cerevisiae mgt1 mutant growth inhibition, hits give high values
Outline: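 Vehicle-normalized growth inhibition is determined in mgt1 yeast, a strain selected for a defined alteration in DNA repair or cell cycle control.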

[4] = NCI Yeast Anticancer Drug Screen. Data for the rad50 strain (AID 155);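 note: 0% = growth of vehicle-only cultures of the same strain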; details: S. cerevisiae rad50 strain growth inhibition, hits give high values
Outline: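 Relative growth inhibition (compound vs vehicle) was measured in yeast with a defined repair-gene alteration.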

[5] = NCI Yeast Anticancer Drug Screen. Data for the mec2-1 strain (AID 157); details: S. cerevisiae mec2-1 strain, hits give high values
Outline: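 Mutant yeast (mec2-1) grown with compound; growth inhibition relative to vehicle control reported.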

[6] = NCI Yeast Anticancer Drug Screen. Data for the rad14 strain (AID 159);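 note: 0% = growth of vehicle-treated control cultures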; details: S. cerevisiae rad14 strain growth inhibition, hits give high values
Outline: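 Screen for anticancer potential: a yeast strain altered in DNA damage repair is grown with compound, and reduced growth is quantified against vehicle controls.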

[7] = NCI Yeast Anticancer Drug Screen. Data for the sgs1 mgt1 strain (AID 161);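 note: 0% = growth of cultures given vehicle only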; details: S. cerevisiae sgs1 mgt1 strain, hits give high values
Outline: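 Percent growth inhibition was derived by comparing compound-exposed mutant yeast with vehicle-exposed cultures. The strain carries alterations in DNA damage repair.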

[8] = NCI Yeast Anticancer Drug Screen. Data for the CLN2oe strain (AID 163);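 note: 0% = growth of vehicle-only control cultures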; details: S. cerevisiae CLN2oe strain, hits give high values
Outline: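 Compounds are applied to yeast harbouring a defined cell-cycle control change; reduced growth compared with vehicle-treated controls gives the value.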

[9] = NCI Yeast Anticancer Drug Screen. Data for the cln2 rad14 strain (AID 165);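 note: 0% = growth equal to vehicle treated cultures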; details: S. cerevisiae cln2 rad14 strain, hits give high values
Outline: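 Readout is yeast growth inhibition versus vehicle-treated controls, using a strain with cln2 and rad14 alterations exposed to compound.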

[10] = NCI Yeast Anticancer Drug Screen. Data for the bub3 strain (AID 167); details: S. cerevisiae bub3 mutant strain, hits give high values
Outline: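 Screening used yeast with an engineered genetic alteration affecting cell cycle control. Compound-exposed cultures were compared with vehicle cultures, and reduced growth was taken as inhibition.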

[11] = NCI Yeast Anticancer Drug Screen. Data for the wt2 strain (AID 169);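 note: 0% = growth of vehicle-treated yeast cultures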; details: S. cerevisiae wt2 strain growth inhibition, hits give high values
Outline: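 Against vehicle-treated controls, the growth of yeast exposed to each compound was compared, and the inhibition was recorded.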

[12] = NCI Yeast Anticancer Drug Screen. Data for the mlh1 strain (AID 171);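 note: 0% = growth of vehicle-treated control cultures of the same strain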; details: S. cerevisiae mlh1 strain growth inhibition, hits give high values
Outline: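 Measured: yeast growth. Reference: vehicle-treated controls. Organism: strain with a defined alteration affecting DNA damage repair or cell cycle control, treated with compound.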

[13] = NCI Yeast Anticancer Drug Screen. Data for the sgs1 strain (AID 173);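 note: 0% = growth of vehicle-only control cultures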; details: S. cerevisiae sgs1 mutant, hits give high values
Outline: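 Each compound was added to cultures of the altered yeast strain. Growth was recorded, and inhibition was derived by comparison with vehicle controls.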

[14] = NCI Yeast Anticancer Drug Screen. Data for the mlh1 rad18 strain (AID 175); details: S. cerevisiae mlh1 rad18 strain growth inhibition, hits give high values
Outline: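 Genetically defined yeast (DNA repair-deficient) exposed to compounds; growth inhibition determined relative to vehicle.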

[15] = NCI Yeast Anticancer Drug Screen. Data for the rad18 strain (AID 177); details: S. cerevisiae rad18 mutant growth inhibition, hits give high values
Outline: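 Vehicle-treated cultures served as the baseline for scoring compound-induced growth inhibition in DNA-repair-mutant yeast.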

[16] = at 5.0 µM (retest, dose inferred, filed as 0.5)
[17] = at 50.0 µM (retest, dose inferred, filed as 5.0)

Measured: growth inhibition

COC(=O)CC1(O)C(/C=C/c2ccccc2)C(C(=O)OC)C(=O)C(C(=O)OC)C1C(=O)OC (stereo unspecified)
active: [10]; at 50.0 µM 74.2% | [14]; at 50.0 µM 85.3%
inactive: [1]; at 1.2 µM 0% | [1]; at 3.7 µM 0% | [1]; at 11.0 µM 1% | [1]; at 33.0 µM 2% | [1]; at 100.0 µM 13% | [2]; at 1.2 µM -7% | [2]; at 3.7 µM -6% | [2]; at 11.0 µM -7% | [2]; at 33.0 µM -6% | [2]; at 100.0 µM -16% | [3]; at 1.2 µM -2% | [3]; at 3.7 µM -3% | [3]; at 11.0 µM -3% | [3]; at 33.0 µM 13% | [3]; at 100.0 µM 43% | [4]; at 1.2 µM -1% | [4]; at 3.7 µM -1% | [4]; [16] -3% | [4]; at 11.0 µM 2% | [4]; at 33.0 µM 1% | [4]; [17] 6% | [4]; at 50.0 µM 38.9% | [4]; at 100.0 µM 4% | [5]; at 1.2 µM -3% | [5]; at 3.7 µM -1% | [5]; [16] 1% | [5]; at 11.0 µM -4% | [5]; at 33.0 µM -2% | [5]; [17] 20% | [5]; at 50.0 µM 50% | [5]; at 100.0 µM 12% | [6]; at 1.2 µM -4% | [6]; at 3.7 µM -1% | [6]; at 11.0 µM 0% | [6]; at 33.0 µM 0% | [6]; at 100.0 µM 2% | [7]; [16] -1% | [7]; [17] 23% | [7]; at 50.0 µM 48% | [8]; at 1.2 µM -2% | [8]; at 3.7 µM 1% | [8]; at 11.0 µM -2% | [8]; at 33.0 µM -7% | [8]; at 100.0 µM 39% | [9]; [16] -18% | [9]; [17] 44% | [9]; at 50.0 µM -0.7% | [10]; at 1.2 µM -4% | [10]; at 3.7 µM -5% | [10]; [16] -2% | [10]; at 11.0 µM -2% | [10]; at 33.0 µM -4% | [10]; [17] 6% | [10]; at 100.0 µM -5% | [11]; at 1.2 µM -2% | [11]; at 3.7 µM -2% | [11]; at 11.0 µM 0% | [11]; at 33.0 µM -1% | [11]; at 100.0 µM 7% | [12]; at 1.2 µM 1% | [12]; at 3.7 µM -1% | [12]; at 11.0 µM 0% | [12]; at 33.0 µM 1% | [12]; at 100.0 µM 5% | [13]; at 1.2 µM -1% | [13]; at 3.7 µM 1% | [13]; at 11.0 µM 1% | [13]; at 33.0 µM 4% | [13]; at 100.0 µM 43% | [14]; [16] 6% | [14]; [17] 30% | [15]; at 1.2 µM 0% | [15]; at 3.7 µM -2% | [15]; at 11.0 µM -4% | [15]; at 33.0 µM 3% | [15]; at 100.0 µM 4%

COC1CCC(O)C(/C=C/[N+](=O)[O-])C1 (stereo unspecified)
inactive: [1]; at 1.2 µM 27% | [2]; at 1.2 µM 6% | [2]; at 3.7 µM 19% | [2]; at 11.0 µM 56% | [3]; at 1.2 µM 8% | [3]; at 3.7 µM 63% | [4]; at 1.2 µM 29% | [4]; [16] 50% | [5]; at 1.2 µM 5% | [5]; at 3.7 µM 42% | [5]; [16] 21% | [6]; at 1.2 µM 7% | [6]; at 3.7 µM 42% | [7]; [16] 67% | [8]; at 1.2 µM 0% | [8]; at 3.7 µM 15% | [9]; [16] 17% | [10]; at 1.2 µM 4% | [10]; at 3.7 µM 32% | [11]; at 1.2 µM 9% | [11]; at 3.7 µM 66% | [12]; at 1.2 µM 13% | [13]; at 1.2 µM 13% | [13]; at 3.7 µM 68% | [15]; at 1.2 µM 12% | [15]; at 3.7 µM 65%
active: [1]; at 3.7 µM 81% | [1]; at 11.0 µM 99% | [1]; at 33.0 µM 99% | [1]; at 100.0 µM 99% | [2]; at 33.0 µM 94% | [2]; at 100.0 µM 99% | [3]; at 11.0 µM 99% | [3]; at 33.0 µM 100% | [3]; at 100.0 µM 99% | [4]; at 3.7 µM 83% | [4]; at 11.0 µM 99% | [4]; at 33.0 µM 99% | [4]; [17] 99% | [4]; at 50.0 µM 98.7% | [4]; at 100.0 µM 99% | [5]; at 11.0 µM 100% | [5]; at 33.0 µM 99% | [5]; [17] 100% | [5]; at 50.0 µM 99.6% | [5]; at 100.0 µM 99% | [6]; at 11.0 µM 99% | [6]; at 33.0 µM 99% | [6]; at 100.0 µM 99% | [7]; [17] 100% | [7]; at 50.0 µM 98.2% | [8]; at 11.0 µM 99% | [8]; at 33.0 µM 99% | [8]; at 100.0 µM 99% | [9]; [17] 99% | [9]; at 50.0 µM 89.8% | [10]; [16] 79% | [10]; at 11.0 µM 99% | [10]; at 33.0 µM 99% | [10]; [17] 100% | [10]; at 50.0 µM 98.7% | [10]; at 100.0 µM 99% | [11]; at 11.0 µM 99% | [11]; at 33.0 µM 99% | [11]; at 100.0 µM 99% | [12]; at 3.7 µM 79% | [12]; at 11.0 µM 99% | [12]; at 33.0 µM 99% | [12]; at 100.0 µM 100% | [13]; at 11.0 µM 99% | [13]; at 33.0 µM 99% | [13]; at 100.0 µM 98% | [14]; [16] 79% | [14]; [17] 99% | [14]; at 50.0 µM 98.2% | [15]; at 11.0 µM 99% | [15]; at 33.0 µM 99% | [15]; at 100.0 µM 99%
